Only some compounds are listed: those with a hit (about 22% of all), similar ones and a draw of the others.
CYP2C9 act: increases human cytochrome P450 2C9 activity; recombinant CYP2C9, luciferin-H conversion, luminescence; hits give high values; factor 1 = untreated enzyme, 0 = blocked; P11712; 96,000 tested, 1.4% active; activation factor at 5 µM;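 active means activation factor of 2 or more for CYP2C9 at a 5 µM dose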;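 further: 0 = sulfaphenazole-blocked wells and 1 = vehicle-only wells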
CYP2C19 inh: inhibitors of human CYP2C19 | P33261 | CYP2C19 Supersomes, luciferin-H EGE luminescence, 30 min | inhibition, % at 5 µM | 96,000 tested, 21% active | AID 778;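 active means CYP2C19 inhibition above a set limit at 5 µM in the primary screen, cut at about 50% in these data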;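 further: plate controls were negative control wells for no effect and 2.5 mM tranylcypromine positive control for full effect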
Target sequence (P33261 whole entry, looked up): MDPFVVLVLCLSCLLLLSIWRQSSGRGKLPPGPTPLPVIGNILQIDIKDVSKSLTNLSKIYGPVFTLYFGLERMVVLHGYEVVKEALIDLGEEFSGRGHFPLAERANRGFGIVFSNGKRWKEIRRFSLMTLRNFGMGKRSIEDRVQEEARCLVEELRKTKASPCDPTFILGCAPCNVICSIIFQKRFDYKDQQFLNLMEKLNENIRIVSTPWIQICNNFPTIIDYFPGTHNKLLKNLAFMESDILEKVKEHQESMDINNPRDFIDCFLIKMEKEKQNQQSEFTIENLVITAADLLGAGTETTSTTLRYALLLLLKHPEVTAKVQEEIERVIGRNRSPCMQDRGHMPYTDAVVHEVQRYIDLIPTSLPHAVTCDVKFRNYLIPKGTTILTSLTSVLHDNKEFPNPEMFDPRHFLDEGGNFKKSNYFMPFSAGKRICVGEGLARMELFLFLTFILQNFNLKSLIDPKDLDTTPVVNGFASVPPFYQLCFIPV
Measles CPE: protection of cells from measles virus; Measles virus-infected cells, CPE protection, absorbance; protection (pct of control), % at 4 µM; 140,000 tested, 1.5% active; in the data active means protection mostly above about 24%, no sharp cut-off; inactive means mostly below about 26%
CYP2C9 inhib: human CYP2C9 inhibition. P11712. CYP2C9 Supersomes, luciferin-H conversion, luminescence. inhibition, % at 5 µM. 96,000 tested, 20% active. AID 777;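 active means blocking of liver enzyme CYP2C9 beyond about 50% at 5 µM, limit read from the data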
CYP2C19 activ: increases human CYP2C19 enzyme activity | P33261 | recombinant CYP2C19, luciferin-H EGE luminescence; hits give high values; 0 = fully inhibited enzyme, 1 = untreated enzyme | activation factor at 5 µM | 96,000 tested, under 10 active;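 active means activation factor of at least 2 at 5 µM in the primary screen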;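 further: 0 = wells with 2.5 mM tranylcypromine and 1 = vehicle-only wells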
The depositor's hits bear a star; nt = no result shown.

SMILES	CYP2C9 act	CYP2C19 inh	Measles CPE	CYP2C9 inhib	CYP2C19 activ
CCC(Sc1ncnc2c1c(-c1ccccc1)cn2-c1ccc(OC)cc1)C(=O)OC (configuration not stated)	nt	nt	1	nt	nt
CN(C)/C=C(\C#N)C(=O)Nc1ccc(F)cc1	1.1	2	22	-7	1
CCSc1nnc(NC(=O)C2CC=CCC2C(=O)O)s1 (configuration not stated)	0.2	0	51	79*	1
Cc1ccc(C)c(N2CCN(c3cnn(-c4nc5ccccc5s4)c(=O)c3Cl)CC2)c1	nt	nt	3	nt	nt
O=C(CN1C(=O)COc2ccccc21)N1CCc2ccccc21	0.6	57*	6	42	0.4
COc1ccccc1C(=O)NC(CCSC)C(=O)OCC(=O)NC(=O)NCc1ccco1 (configuration not stated)	0	18	9	97*	0.8
CC(=O)Nc1cccc(-c2csc(Nc3ccc(C)cn3)n2)c1	nt	nt	53*	nt	nt
O=C(NCc1cccs1)C1CCCCC1	0.9	51*	14	12	0.5
N#Cc1nc(-c2ccco2)oc1NCc1ccco1	0.6	16	3	44	0.8
CCc1cc2c(=O)c(-c3cscn3)coc2cc1O	1.2	-10	5	-17	1.1
Cc1ccc(C2(C)NC(=O)N(CC(=O)NC(=O)NC3CCCC3)C2=O)cc1 (configuration not stated)	0.8	17	nt	16	0.8
CCN(C(=O)COC(=O)c1cccnc1Nc1cccc(C(F)(F)F)c1)C1CCS(=O)(=O)C1 (configuration not stated)	nt	nt	6	nt	nt
CC(C)CSC1=NSC2=NC(=O)/C(=C\c3cccs3)C(=N)N12	nt	nt	20	nt	nt
Cc1cc(Oc2cnn(C(C)(C)C)c(=O)c2Cl)cc(C(C)C)c1	nt	nt	4	nt	nt
COc1cc2c(cc1C1NC(=S)NC(C)=C1C(=O)N(C)C)CCCC2 (configuration not stated)	nt	nt	6	nt	nt
O=[N+]([O-])c1cccc(-c2n[nH]c(=S)n2Cc2ccccc2)c1	nt	nt	15	nt	nt
COc1cccc(N(CC(=O)NCCSc2ccccc2)S(C)(=O)=O)c1	0.4	93*	1	56*	0.1
COc1ccc(Cl)cc1-n1c(C)cc(C(=O)O)c1C	1	10	13	0	0.9
O=C(N/N=C\C=C\c1ccc2c(c1)OCO2)C1COc2ccccc2O1 (configuration not stated)	nt	nt	5	nt	nt
CCCCNc1nnc(SCC(=O)N2CCN(S(=O)(=O)c3ccc4ccccc4c3)CC2)s1	0.1	79*	5	87*	0.2
COC(=O)N1CCN(c2ccc(OC)cc2)CC1	1.1	45	3	-9	0.6
N#Cc1ccc(C(=O)Nc2ccc(N3CCN(C(=O)c4ccco4)CC3)cc2)c(F)c1	0.8	12	18	20	0.9
O=S1(=O)c2ccccc2N=NN1Cc1cc(Cl)cc(Cl)c1	0.5	33	1	54*	0.7
COc1cccc(NC(=O)CSc2nc3ccccc3c(=O)n2CCCC(=O)N2CCCC2)c1	0.1	72*	10	88*	0.3
NCCCC(N)(C(=O)O)C(F)F (configuration not stated)	nt	nt	19	nt	nt
SMILES	CYP2C9 act	CYP2C19 inh	Measles CPE	CYP2C9 inhib	CYP2C19 activ
CCNC(=O)NC(=O)C(C)SCc1ccccc1C (configuration not stated)	0.6	67*	nt	44	0.3
Cc1cccc(-n2c(SCC(=O)N3CC(=O)Nc4ccccc43)nc3ccccc3c2=O)c1C	nt	nt	25	nt	nt
Nc1cc(-c2ccccc2)nn1Cc1ccc(Cl)cc1	0.2	93*	16	75*	0.1
S=C(NCCC(c1ccccc1)c1ccccc1)Nc1cccc(Cl)c1	0.2	81*	9	81*	0.2
CCOc1ccc(N/C(SC)=C(/C#N)C(N)=O)cc1	1	34	6	0	0.7
COc1ccc(S(=O)(=O)N(C)CC(=O)Nc2ccc3c(c2)OCO3)cc1OC	0.9	25	9	15	0.8
O=C(Cc1c[nH]c2ccccc12)N1CCc2ccccc21	0.2	92*	5	77*	0.1
COc1ccc(S(=O)(=O)N(C)CC(=O)Nc2c(F)cccc2F)cc1	1.8	80*	4	-84	0.2
CC(=O)C1=C(C)NC(SCc2cccc([N+](=O)[O-])c2)=C(C#N)C1c1ccco1 (configuration not stated)	0.2	100*	2	84*	0
CCOC(=O)COn1c(SCC(=O)OCC)nc2ccccc2c1=O	0.8	53*	6	19	0.5
CC12CCC(C(=O)NCCCn3ccnc3)(OC1=O)C2(C)C (configuration not stated)	0.7	76*	8	32	0.2
COc1ccc(S(=O)(=O)N(Cc2cc3cc(C)ccc3[nH]c2=O)CC2CCCO2)cc1 (configuration not stated)	0.4	25	1	60*	0.7
COc1ccc(C(F)(F)F)cc1N/C=C\c1nnnn1-c1ccccc1	0.3	65*	9	71*	0.3
CCn1cnc2c1c(=O)n(Cc1csc(-c3ccccc3)n1)c(=O)n2Cc1ccccc1	0.1	86*	3	89*	0.1
N#Cc1nc(-c2cccs2)oc1NCc1ccccc1Cl	0.4	20	3	57*	0.8
Cc1cnc(NC(=O)CSc2nnc(-c3ccccc3)o2)s1	nt	nt	7	nt	nt
Cc1cc(=O)[nH]c(SCc2cc(=O)n3nc(C)sc3n2)n1	1.1	-15	6	-13	1.2
CCOC(=O)N1CCC(NC(=O)CC(NS(=O)(=O)c2ccc(C)cc2)c2ccco2)CC1 (configuration not stated)	0.4	48	13	59*	0.5
Cc1c(C(=O)NCCCN2CCOCC2)oc2c1C1(CCC2)SCCS1	nt	nt	6	nt	nt
COc1ccc(Cc2nc(-c3cccs3)no2)cc1OC	0.3	78*	25	65*	0.2
O=C(Cc1ccc(Br)cc1)OCC(=O)N1CCc2ccccc2C1	nt	nt	15	nt	nt
COCCNS(=O)(=O)c1cc(C)c(C)cc1C	nt	nt	8	nt	nt
CC1(C)CC(=O)c2c(-c3cccs3)n[nH]c2C1	0.5	79*	3	52*	0.2
O=C(Nc1ccc(Cl)c(Cl)c1)N1CCSC1c1ccco1 (configuration not stated)	0.4	43	nt	59*	0.6
COc1ccc(CNC(=O)C2CCCN2S(=O)(=O)c2ccc(C)cc2)cc1 (configuration not stated)	0.9	80*	2	14	0.2
COc1ccc(C)cc1NC(=O)CN(C)S(=O)(=O)c1cnc[nH]1	0.3	78*	7	73*	0.2
CCNC(=O)C(C)Sc1ccc(Cl)cc1 (configuration not stated)	1.2	17	18	-20	0.8
